HCV inhibitor: qHTS Assay for Inhibitors of Hepatitis C Virus (HCV); Huh7.5.1 HCVcc-Cre infection, luciferase reporter, 44 h; AID 651820, 2012; 3.4% of 340,000 active; Potency, µM (series often up to 41.8 µM), for inactives: at the highest dose activity change, negative = inhibition, most hits filed as inhibitors; active = well fitted inhibition curve with a large enough effect; inconclusive = small, poorly fitted or top-dose-only effect, or another doubt; inactive = no such curve, though single readings can be large or run the other way
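Cells (1,000/well) were plated 4 h before compound, then infected with HCVcc-Cre virus (~0.5 moi). After 44 h further culture, infection was read as luciferase luminescence following a 15 min substrate incubation at room temperature.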
MARV entry inh: qHTS for inhibitors of binding or entry into cells for Marburg Virus | Marburg virus pseudotyped entry inhibition, cell reporter | Potency, µM (doses to about 37.8 µM), for inactives: top-dose activity change, negative = inhibition, most hits filed as inhibitors | 1.8% of 300,000 active; calls by dose curve; tested in HEK293 cells
Vaccinia Venus: qHTS for Stage-Specific Inhibitors of Vaccinia Orthopoxvirus: Venus Reporter Primary qHTS; Vaccinia virus Venus reporter expression, fluorescence; Potency, µM (doses to about 36.5 µM), inactives show at the top dose activity change, negative = inhibition, actives largely listed as inhibitors; 0.46% of 330,000 active; AID 720580, 2013; calls by dose curve; tested in A549 cells; note: nearly all actives have a fitted effect of over 30% in size
FMDV antiviral: High Throughput Screening for Foot and Mouth Disease Virus Antivirals. FMDV antiviral cell-based qHTS. Potency, µM (titrated, usually from 57.9 µM), inactives show top-dose activity change, negative = inhibition, most hits filed as inhibitors. 1.2% of 410,000 active. AID 1159524, 2015; calls by dose curve; tested in HEK293T cells; note: read-out not given here; nearly all actives have a fitted effect of over 45% in size
VACV mCherry inh: qHTS for Stage-Specific Inhibitors of Vaccinia Orthopoxvirus: mCherry Reporter Primary qHTS | Vaccinia virus mCherry reporter infection, fluorescence | Potency, µM (top dose mostly 36.5 µM), for the others: top-dose activity change, negative = inhibition, usual class: inhibitors | 0.63% of 310,000 active; calls by dose curve; tested in A549 cells; note: nearly all actives have a fitted effect of over 35% in size
Lassa entry inh: qHTS for Inhibitors of binding or entry into cells for Lassa Virus | Potency, µM (series often up to 37.9 µM), for the others: top-dose activity change, negative = inhibition, usual class: inhibitors | AID 540256, 2011 | 1.2% of 300,000 active | Lassa virus pseudotype entry inhibition, cell reporter; calls by dose curve; tested in HEK293 cells; note: nearly all actives have a fitted effect of over 50% in size
The depositor's hits bear a star; i = inactive; ? = inconclusive; · = no result shown; [ ] = another dose, or the depositor's remark. Most compounds without a hit are left out; they make up all but 5.3% or so of the library. % is set by controls: 0 for no effect and ±100 for the full control effect; potency is the fitted concentration of half-maximal effect.

SMILES	HCV inhibitor	MARV entry inh	Vaccinia Venus	FMDV antiviral	VACV mCherry inh	Lassa entry inh
CCCCOc1ccc(S(=O)(=O)Nc2ccc(NC(C)=O)cc2)cc1	8.9µM*	-16%	·	-23%	·	-20%
COc1ccc2ccccc2c1CN1CCc2nnc(C(NS(C)(=O)=O)C(C)C)n2CC1 (centres undefined)	·	·	-11%	-19%	-7%	·
BrC(=C\c1ccccc1)/C=N/n1cnnc1	10µM*	·	?	?	?	·
CC(=O)N1CCCc2cc(S(=O)(=O)N3CCCC(C(=O)N4CCN(c5ccccc5F)CC4)C3)ccc21 (centres undefined)	·	·	-29%	16µM*	?	?
C#CC(C)(CC)NC(=O)Cn1nnc(-c2ccc(OCc3ccccc3F)cc2)n1 (centres undefined)	·	?	11µM*	-19%	?	-25%[46.1 µM]
COc1cc(OC)c2nc(-c3cc4c(c(OC)c3)OCCN(C(=O)CC3NC(=O)c5ccccc53)C4)cc(C)c2c1 (centres undefined)	·	·	-10%	-15%	-10%	·
COc1ccc(/C=C/C(=O)c2cc(F)ccc2OC(=O)c2ccccc2C)cc1OC	-22%	5.2µM*	?	25µM*	?	?
CCN(CC)CCCNC(=O)CSc1nc2c(c(C(F)(F)F)n1)CCc1ccccc1-2	16µM*	?	-21%	-15%	-20%	?
CCn1cc(C(=O)NCc2cccc(F)c2)c(=O)c2cc(F)c(N3CCN(C(=O)c4ccco4)CC3)cc21	?	?	?	16µM*	·	?
O=C(COC(=O)c1ccc2ccccc2n1)Nc1cccc(S(=O)(=O)NC2=NCCCCC2)c1	6%	2%	·	16%	·	6%
CCc1ccc(NC(=S)NCC2CCCN2CC)cc1 (centres undefined)	?	0%[46.1 µM]	0%	17%	i	?
COCCNC(=O)c1cc2oc3ccccc3c2n1C	13µM*	22%	·	0%	·	-5%
Cc1c(Cl)c([N+](=O)[O-])nn1CCCC(=O)N1CCN(c2ccccc2)CC1	?	?	-6%	-21%	-15%	-22%
Cc1noc(C)c1-c1cncnc1NCc1cccnc1	·	·	·	-15%	·	·
Cc1ccc(NC(=O)CSc2n[nH]c(-c3ccccn3)n2)cc1	?	4.5µM*	?	0%	10µM*	?
COc1ccc(-c2nc(CN(C)C(C)c3ccon3)c(C)o2)c(C)c1C (centres undefined)	10µM*	?	-3%	-29%	-5%	-35%
O=C(CSc1ncnc2sc3c(c12)CCCC3)c1ccco1	?	?	?	-20%	·	-27%
Cc1ccc(CNC(=O)C2CCN(S(=O)(=O)c3c(C)noc3/C=C/c3ccccc3F)CC2)o1	·	·	-9%[7.34 µM]	-8%	-8%[7.34 µM]	-15%[46.1 µM]
Cc1ncc(CO)c(/C=N/NC(=S)Nc2ccc(Cl)c(Cl)c2)c1O	14µM*	·	-17%	-10%	-19%	·
Oc1c(C(Nc2cccc(C(F)(F)F)c2)c2ccncc2)ccc2cccnc12 (centres undefined)	6.3µM*	?	?	-16%	?	?
c1ccc(CN(CC2=NCCN2)c2ccccc2)cc1	1%[8.37 µM]	?	-10%	-24%	-11%	?
O=C(NC1CCN(Cc2ccccc2)CC1)c1ccc2c(c1)[nH]c(=O)n2Cc1ccc(F)cc1	2.5µM*	2.8µM*	?	?	?	?
CCOC(=O)c1c(S(=O)(=O)N2CCC(C(=O)NCc3ccc(F)cc3)CC2)c(C)n(C)c1C	·	·	4%	15%	-5%	8%[46.1 µM]
CC1(C)SC(=S)N(/N=C/c2ccccc2O)C1N(O)C(=O)Nc1ccccc1 (centres undefined)	11µM*	?	-21%	57%	i	-27%
Cc1ccccc1CN1C(=O)/C(=C\c2ccc(C(=O)NCCN3CCOCC3)cc2)Sc2ccccc21	?	?	-17%	0%	?	?
SMILES	HCV inhibitor	MARV entry inh	Vaccinia Venus	FMDV antiviral	VACV mCherry inh	Lassa entry inh
CCC(=O)NC(c1cccs1)c1ccc2cccnc2c1O (centres undefined)	3.5µM*	·	?	4%	?	·
COc1ccc(-c2cnc(SCC(=O)Nc3cc(C)on3)n2Cc2ccco2)cc1	-23%	-2%	-9%	?	-15%	-9%
CN(C)CCCNC(=O)CC1C[C@H](C(=O)N2CCOCC2)[C@@]2(CCC3CCCC3)c3[nH]c4ccccc4c3CCN2C1=O (some centres undefined)	23%	·	0%	10%	-16%	·
CC1CCC(NC(=O)C2c3ccccc3C(=O)N2Cc2cccs2)CC1 (centres undefined)	-17%	-14%	-10%	6%	i	3.5µM*
CCOc1ccccc1Nc1nc(-c2cccc(Cl)c2)c2c(n1)-c1ccccc1OC2	·	?	-8%	-19%	i	?
COC(=O)C1=C(C)N(Cc2ccccc2)C(=S)NC1c1cccc(F)c1 (centres undefined)	·	48%[14.2 µM]	·	·	·	·
CCN(CC)CCNC(=O)c1ccc(NC(=O)C2CCN(c3ncnc4sc(C)c(C)c34)CC2)cc1	13µM*	·	·	?	·	·
CC(C)(C)OC(=O)[C@H](Cc1ccccc1)NC(=O)c1[nH]cnc1C(=O)N[C@@H](Cc1ccccc1)C(=O)OCc1ccccc1	7%	·	-24%	-1%	-3%	·
OCCCNc1c2ccccc2nc2ccccc12	11µM*	7.1µM*	10µM*	-10%	11µM*	?
CCN1C(=NCc2ccc(OC)cc2)NC(c2cccc(C(F)(F)F)c2)C(C(=O)OC)=C1C (centres undefined)	·	13%[14.2 µM]	·	·	·	·
CCn1c(-c2ccc(C)cc2)nn(CC(=O)NCCc2ccccc2)c1=S	?	8.9µM*	-25%	11%	-14%	?
COc1ccc(C(=O)Nc2nc(C)c3cc4c(cc3n2)OCO4)cc1	?	?	-2%	25µM*	-7%	-1%[46.1 µM]
CC(=O)c1c(C)[nH]c(C(=O)OCC(=O)Nc2cc(S(=O)(=O)N3CCCC3)ccc2Cl)c1C	1.4µM*	?	-11%	?	-6%	?
CCOC(=O)COc1ccccc1/C=N/O	-6%	15%	-3%	2%	-14%	3%
O=C(NCCc1ccc(Cl)cc1)c1ccc(CS(=O)(=O)Cc2ccccc2F)o1	·	·	-10%	40µM*	-21%	?
Cc1ccc2nc(NC(=O)c3ccccc3F)sc2c1	?	?	-13%	-15%	i	?
Cn1ccsc1=NC(=O)c1ccc(Cl)c([N+](=O)[O-])c1	-9%	·	·	45%	·	·
CC(=O)c1ccc(N2CCN(C(=O)c3ccc(-c4ccccc4)cc3)CC2)cc1	4%	-22%[46.1 µM]	-9%	-8%	i	?
COc1ccccc1CNc1ncncc1-c1ccc2c(c1)OCO2	·	·	·	-13%	·	·

Compound activity deposited in PubChem BioAssay by National Center for Advancing Translational Sciences (NCATS).
